Screening results deposited in PubChem BioAssay by National Center for Advancing Translational Sciences (NCATS).
TGFb inhibitor: blocks TGF-b signaling. HepG2 CAGA-GFP TGF-b/SMAD3 reporter, GFP fluorescence, 18 h; TGF-beta stimulated, 500 pg/mL final. Potency, µM (highest dose often 46.1 µM), without a hit: at the highest dose activity, negative = inhibition, most hits filed as inhibitors. 410,000 compounds, 1.2% hits. AID 588855; note: % is set by controls: 0 for no effect and ±100 for the full control effect; nearly all actives have a fitted effect of over 65% in size
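HEPG2 CAGA-GFP, 1000 cells/well; 2 h settle, 37 C; cpd via pin tool; TGF-b 500 pg/mL final; 18 h, 37 C; GFP imaging ex488/em500-530; %Activity normalised to -TGF-b and +DMSO controls; CRC fit, curve class.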
ATXN2 expr inh: inhibitors of ATXN2 expression | HEK-293 ATXN2-luciferase reporter, luminescence, 24 h | 360,000 compounds, 0.72% hits | Potency, µM (titrated, usually from 57 µM), for the others: top-dose activity change, negative = inhibition, hits mostly inhibitors; note: % is set by controls: 0 for no effect and ±100 for the full control effect; nearly all actives have a fitted effect of over 55% in size
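qHTS (up to 57 uM final) was run with 24 h compound exposure of reporter cells at 37 °C. Each well was multiplexed: SteadyGlo luminescence measured ATXN2-luciferase expression after a fluorogenic Gly-Phe-AFC viability readout (25 uM final).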
ATXN viability: reduces viability in counter-screen for ATXN expression inhibitors; Potency, µM (doses to about 56.7 µM), usual class: cytotoxic; AID 651635; 400,000 compounds, 0.49% hits; S2 cells (HEK-293 line with an ATXN2-luciferase reporter) viability, CellTiter-Fluor protease fluorescence, 24 h; note: nearly all actives have a fitted effect of over 40% in size
KB-V1 cytotox: kills drug-selected multidrug resistant KB-V1 cells | KB-V1 MDR cells viability, CellTiter-Glo, 72 h | Potency, µM (highest dose often 46.1 µM), hits mostly cytotoxic | 400,000 compounds, 3.4% hits | AID 1347076; note: % is set by controls: 0 for no effect and ±100 for the full control effect; nearly all actives have a fitted effect of over 60% in size
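KB-V1 cells (P-gp-expressing MDR subline of KB-3-1) in phenol-red-free DMEM with 10% FBS were exposed to library compounds over a concentration series for 72 h at 37 degrees C. Viability read by CellTiter-Glo luminescence; concentration-effect curves fitted after normalization.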
KB-3-1 cytotox: kills parental KB-3-1 adenocarcinoma cells. KB-3-1 viability, CellTiter-Glo ATP luminescence, 72 h. Potency, µM (doses to about 46.1 µM), actives largely listed as cytotoxic. 400,000 compounds, 1.4% hits. AID 1347075; note: % is set by controls: 0 for no effect and ±100 for the full control effect; nearly all actives have a fitted effect of over 60% in size
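Cells are dispensed, compounds pinned in, plates held at 37 °C for 72 h, then CellTiter-Glo is added and luminescence read after 10 minutes. Cell line: parental KB-3-1 in phenol-red-free DMEM, 10% FBS.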
HepG2 tox: counter-screen for TGF-b inhibitors: cytotoxicity in HepG2 cells. HepG2 CAGA-GFP viability, ATP luminescence, 18 h. Potency, µM (doses to about 46.1 µM), without a hit: at the top dose activity change, negative = cytotoxicity, hits mostly cytotoxic. 410,000 compounds, 0.76% hits. AID 588856
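HepG2 CAGA-GFP cells (1000/well, DMEM with 1% FBS) received compound, then TGF-beta at 500 pg/mL final, and were incubated 18 hours at 37 degrees C. Viability was read by CellTiter-Glo luminescence. Media-only wells were set as complete cell-killing and DMSO as no toxicity.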
* = called active by the depositor; i = inactive; u = inconclusive; x = no result given. Compounds with a hit are over-represented: about 5.9% of the library has one in this group of screens. Calls come from the whole dose curve; as a rule, active = well fitted curve in the direction sought with a large enough effect; inconclusive = small, poorly fitted or top-dose-only effect, or another doubt; inactive = no such curve, though single readings can be large; an effect the other way counts as inactive or inconclusive. Potency is the fitted concentration of half-maximal effect.

SMILES	TGFb inhibitor	ATXN2 expr inh	ATXN viability	KB-V1 cytotox	KB-3-1 cytotox	HepG2 tox
O=C(NC(=S)Nc1ccc(Cc2ccncc2)cc1)c1ccccc1	0%	1%	i	18µM*	u	-13%
CC1CCCN(C(=O)CSc2cnc3ccccc3n2)C1 (stereo not drawn)	-1%	27%	i	9.2µM*	i	-20%
Cn1nnnc1SCC(=O)c1ccc(Br)s1	-6%	4%	i	i	i	-10%
Cc1cc(C)c(-c2csc(-c3cc4ccccc4oc3=O)n2)cc1C	-1%	9%	i	i	i	-2%
COc1ccc(OC)c(CCNC(=O)c2cnn(-c3ccccc3Cl)c2C2CCN(C(=O)OC(C)(C)C)CC2)c1	10µM*	x	x	i	i	-18%
Cc1nnc(NC(=O)C2CC(=O)N(Cc3ccccc3)C2)s1 (stereo not drawn)	12%	1%	i	i	i	12%
CCC(C(=O)N1CCN(c2cc(Cl)ccc2C)CC1)n1nc(C)n2c(cc3occc32)c1=O (stereo not drawn)	u	u	u	10µM*	10µM*	-29%
Cc1ccc(NC(=O)Nc2nnc(SCC(=O)N3CCCCC3)s2)cc1	-3%	x	x	x	x	-8%
CCSc1nn(CC(=O)Nc2cccc(CC)c2)c(N)c1S(=O)(=O)c1ccccc1	11µM*	u	u	i	u	-39%
COc1cc(CNC(C)(C)CO)cc(Br)c1OCc1ccc(Cl)cc1	u	-10%	i	23µM*	u	-108%
CCOc1ccc(NC(=O)Cn2c(=O)n(Cc3ccc4c(c3)OCO4)c(=O)c3ccc(C(=O)NC4CCCCC4)cc32)cc1	-2%	7%	i	u	i	-13%
CCOC(=O)c1cccc(NC(=O)CCc2c(C)nc3cc(-c4ccc(Cl)cc4)nn3c2C)c1	-8%	-30%	i	i	i	4%
COc1cccc(C(=O)N/N=C(/CCC(=O)O)c2ccccc2)c1	-3%	10%	i	i	i	0%
CCOC(=O)c1ccc(NC(=O)CC2C(=O)N(c3cccc(OC)c3)C(=O)N2Cc2ccc(OC)cc2)cc1 (stereo not drawn)	-15%	-7%	u	i	i	-30%
COc1ccc(Br)cc1CNc1ccc2[nH]c(=O)[nH]c2c1	5%	1%	i	i	i	-11%
Cn1nnnc1Sc1ncnc2scc(-c3ccccc3Br)c12	u	25µM*	u	i	i	-19%
CCCCn1c(O)c(N=NC(=O)c2ccco2)c2ccccc21	u	20%	i	16µM*	i	-18%
CCN(CC)C(=O)Cn1c(=O)n(Cc2ccc(C(=O)NCCCOC)cc2)c(=O)c2ccccc21	3%	2%	i	u	i	-3%
Clc1cccc(N/N=C(\Cc2nc3ccccc3[nH]2)c2ccccc2)c1	u	0%	u	21µM*	u	-90%
CCc1nc2c(OCc3ccccc3)cccn2c1N(C)C(=O)Nc1ccccc1OC	-1%	4%	i	i	i	-18%
Cc1ccc(NC(=O)c2cccc(S(=O)(=O)N(C)c3ccccc3)c2)cc1S(=O)(=O)N1CCOCC1	u	-33%	i	5.2µM*	u	-5%
CCOc1ccc(-c2[nH]ncc2-c2ccc(OC)c(OC)c2)c(O)c1	-2%	-20%	u	3.7µM*	u	-9%
Cc1nn(-c2ccc([N+](=O)[O-])cc2)c2c1C(c1cccc(Br)c1)N1C(=N2)C(=O)Nc2ccccc21 (stereo not drawn)	u	-14%	u	u	i	-1%
Clc1ccc(CN(CCCNc2ncnc(NCCCc3cnc[nH]3)n2)c2ccc(Br)cn2)cc1Cl	x	x	x	i	u	x
COCCn1ccc2c(OCC(=O)Nc3cccc(C(F)(F)F)c3)cccc2c1=O	-20%	-11%	i	i	i	-22%
SMILES	TGFb inhibitor	ATXN2 expr inh	ATXN viability	KB-V1 cytotox	KB-3-1 cytotox	HepG2 tox
C=C1CCN(C(CC(C)C)C(=O)NCCCc2ccccc2)S(=O)(=O)c2ccccc21 (stereo not drawn)	11µM*	x	x	x	x	-33%
COc1cc(OC)nc(Nc2nc(C(N)Cc3ccc(C(F)(F)F)cc3)cs2)n1 (stereo not drawn)	u	u	u	u	u	10µM*
CCOc1ccc(NS(=O)(=O)c2ccc3c4c(cccc24)C(=O)N3)cc1	u	-21%	i	i	i	-41%
COc1ccccc1NC(=O)COC(=O)c1ccccc1OCC(=O)Nc1ccc(SC(F)F)cc1	-6%	-6%	u	13µM*	i	7%
CCCCn1c2ccc(C)cc2c2nnc(SCCN3CCCCC3)nc21	-26%	-20%	u	i	18µM*	-35%
Cc1cccc(NC(=O)c2ccc(N(C)C3CCCCC3)c([N+](=O)[O-])c2)n1	-5%	-31%	i	2.6µM*	u	-21%
Cc1ccc(Cn2ccsc2=NC(=O)COC(=O)c2ccc(NC(=O)CC#N)cc2)cc1	u	-4%	i	i	u	-21%
CN(C)c1ccc2ccc3cccc4ccc1c2c34	50%	x	x	i	i	-27%
Cc1ccc2nc(CSc3nnc(Nc4ccccc4F)s3)cc(=O)n2c1	u	-6%	i	u	u	-23%
CC(C)c1ccc(NC(=O)C2Cc3c(-c4cccc(F)c4)ccnc3O2)cc1 (stereo not drawn)	-27%	-2%	u	u	u	-21%
COc1ccc(NC(=O)c2ccc(COCC(F)(F)F)cc2)cc1OC	-1%	9%	i	21µM*	i	-18%
Cc1ccc(N(CCC#N)C(=O)CCl)cc1C	u	u	x	u	u	11µM*
N#CC(C#N)=C1C=CC=CN1/C(=C\c1ccccc1)C(=O)c1cccs1	-16%	6%	i	u	i	-18%
NC1=N[C@@]2(c3cc(NC(=O)c4ccc(F)cn4)ccc3F)COC[C@@H]2CS1	x	32%	x	x	x	x
Nc1c(C(=O)Nc2ccc3c(c2)OCCO3)nnn1Cc1ccc(Br)cc1	-23%	47%	i	i	i	-8%
CC(C)(C)n1[nH]c2c3c(ccc2c1=O)C(=O)c1ccccc1C3=O	10µM*	-21%	u	u	u	6.3µM*
